Results on 19 compounds are retold here after PubChem BioAssay (Tox21).

Molecules are shown by their SMILES. A number with no mark means an inactive call. Results filed as inconclusive are left out. The source made the active and inactive calls. The call rests on the fitted dose curve; in most records, active means well fitted curve in the direction sought with a large enough effect in the repeat runs; inconclusive means weak or mixed curves; inactive means no such curve, though single readings can be large; an effect the other way counts as inactive or inconclusive.

Test [1] is described as follows: qHTS RealTime-Glo MT Cell Viability Assay in HEK293 cells - 40 hour (AID 1224874). Further: nearly all actives have a fitted effect of over 50% in size. Further: potency means the concentration at half of the fitted maximal effect. The note with it: RealTime-Glo luminescence; max response: hits give low values. The procedure, abridged:
(§1)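 600 cells/well were plated with the nonlytic NanoLuc/prosubstrate reagent, pre-incubated 5 h, then given 23 nL of compound in DMSO. Incubation at 37 C for 40 h, with luminescence from viable-cell-reduced substrate read repeatedly from 0 h.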
On the technique in general: In qHTS, concentration-response curves come from the screen itself.

Test [2] can be described thus: A CellTox Green Cytotoxicity Assay to monitor cytotoxicity in HepG2 cells - 16 hour (AID 1224876). Further: nearly all actives have a fitted effect of over 45% in size. Further: potency means the concentration at half of the fitted maximal effect. The essentials:
(§2)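 HepG2 cells, 600/well, preincubated 5 h with CellTox Green dye, then exposed to Tox21 compounds in DMSO at 37 C for up to 40 h. Dead-cell DNA fluorescence read at the indicated time point.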

Test [3] is described as follows: qHTS RealTime-Glo MT Cell Viability Assay in HepG2 cells - 32 hour (AID 1224877). Further: nearly all actives have a fitted effect of over 55% in size. Further: potency means the concentration at half of the fitted maximal effect. The essentials: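 Cell number in HepG2 cultures estimated from NanoLuc luminescence generated by metabolic reduction of a prosubstrate by living cells. The homogeneous, nonlytic format allowed repeated reads at 0, 8, 16, 24, 32 and 40 h of compound exposure.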
Test [4] can be described thus: A CellTox Green Cytotoxicity Assay to monitor cytotoxicity in HepG2 cells - 24 hour (AID 1224878). Further: nearly all actives have a fitted effect of over 45% in size. Further: potency means the concentration at half of the fitted maximal effect. The procedure, abridged: as §2
A short description of test [5]: A CellTox Green Cytotoxicity Assay to monitor cytotoxicity in HepG2 cells - 40 hour (AID 1224879). Further: nearly all actives have a fitted effect of over 40% in size. Further: potency means the concentration at half of the fitted maximal effect. The essentials: as §2
Test [6] can be described thus: qHTS RealTime-Glo MT Cell Viability Assay in HEK293 cells - 0 hour (AID 1224880). Further: top concentration of the series differs between compounds; nearly all actives have a fitted effect of over 45% in size. The procedure, abridged:
as §1

A short description of test [7]: A CellTox Green Cytotoxicity Assay to monitor cytotoxicity in HEK293 cells - 32 hour (AID 1224881). Further: nearly all actives have a fitted effect of over 40% in size. Further: potency means the concentration at half of the fitted maximal effect. The procedure, abridged: (§3)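 HEK293 cells, 600/well, were preincubated 5 hours and then exposed to compounds at 37 C for up to 40 hours. A cell-impermeant cyanine dye staining dead-cell DNA was read by fluorescence at 0, 8, 16, 24, 32 and 40 h time points.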
A short description of test [8]: A CellTox Green Cytotoxicity Assay to monitor cytotoxicity in HepG2 cells - 0 hour (AID 1224882). Further: nearly all actives have a fitted effect of over 35% in size. The essentials:
as §2

Test [9] can be described thus: A CellTox Green Cytotoxicity Assay to monitor cytotoxicity in HepG2 cells - 32 hour (AID 1224883). Further: nearly all actives have a fitted effect of over 50% in size. Further: potency means the concentration at half of the fitted maximal effect. The essentials:
as §2

Test [10] is described as follows: A CellTox Green Cytotoxicity Assay to monitor cytotoxicity in HEK293 cells - 24 hour (AID 1224875). Further: nearly all actives have a fitted effect of over 45% in size. Further: potency means the concentration at half of the fitted maximal effect. The essentials:
as §3
On the % scale 0 is the no-effect control and ±100 the full control effect.

Regarding `CCOC=C(C(=O)OCC)C(=O)OCC`, the max response in test [1] was -0.307%. Further, the Potency entry in [2], in [3], in test [4], in test [5], in test [6] and in test [7] was “inactive” throughout. Further, the Potency entry in test [8] and in test [9] was “inactive” each time.
On to `Nc1cc([N+](=O)[O-])cc(Cl)c1O`, for which the max response in [1] is -6.05%. The Potency result in test [10], in test [2], in test [3], in test [5], in test [6] and in [8] was “inactive” throughout. Besides, the Potency result in test [9] is “inactive”.
On to `O=C1CCCCCCCCCCCCCC1`, for which the max response in test [1] is -11.7%. Besides, the Potency in test [10] and in [7] was 43.6 µM (active) each time. In addition, the Potency result in test [2], in test [3], in [6] and in [8] was “inactive” each time.
For `Cc1c[nH]c(=O)[nH]c1=O`, in [1], the max response is 10.6%. Further, the Potency result in test [10], in test [3], in test [6] and in test [8] was “inactive” each time.
On to `CC/C=C(\C)C=O`, for which the max response in test [1] was 4.52%. The Potency entry in test [10], in test [2], in test [3], in test [5], in test [6] and in [7] was “inactive” in each case. In test [9], the Potency result was “inactive”.
`c1ccc2c(c1)-c1ccc3ccc4cccc5cc-2c1c3c45`: the max response in [1] was 8.42%. Besides, the Potency result in test [10], in test [2], in test [3], in test [6] and in test [8] was “inactive” throughout. For the same compound, in test [5], the Potency is 9.52 µM (active).
`C=CCc1cc(S(=O)(=O)c2ccc(O)c(CC=C)c2)ccc1O`: the Potency in test [1] was 24.5 µM (active). The Potency entry in test [10], in test [2], in test [4], in test [5], in test [7] and in test [8] was “inactive” each time. The Potency result in test [9] is “inactive”.
As for `Cc1ccc2n[nH]nc2c1`, the max response in test [1] is -0.793%. For the same compound, the Potency result in test [10], in test [2], in test [3], in test [5], in test [6] and in test [8] was “inactive” each time. In addition, the Potency result in test [9] was “inactive”.
For the compound `C/C(=N\[Si](C)(C)C)O[Si](C)(C)C`, the max response in test [1] was -1.35%. In addition, the Potency entry in [10], in test [2], in test [3], in test [5], in test [6] and in [8] was “inactive” each time. The Potency entry in test [9] was “inactive”.
As for `CC/C=C\C/C=C\C/C=C\CCCCCCCC(=O)OC`, in test [1], the max response was -12.1%. For the same compound, the Potency entry in test [10], in test [2], in test [3], in [5], in [6] and in test [7] was “inactive” throughout. The Potency entry in test [8] and in test [9] was “inactive” throughout.
Regarding `N#Cc1ccc(C/C(=N/NC(=O)Nc2ccc(OC(F)(F)F)cc2)c2cccc(C(F)(F)F)c2)cc1`, in [1], the max response was -2.78%. Also, the Potency result in test [10], in test [2], in test [5], in test [6], in test [7] and in [8] was “inactive” each time. Also, the Potency result in test [9] was “inactive”.
Take `CC(=O)[C@]1(O)Cc2c(O)c3c(c(O)c2[C@@H](O[C@H]2C[C@H](N)[C@H](O)[C@H](C)O2)C1)C(=O)c1ccccc1C3=O`: the Potency in test [1] is 0.0601 µM (active); in [2] it was 21.3 µM (active); in [4], 23.9 µM (active); in test [9], 23.9 µM (active). The Potency entry in test [10], in test [6] and in test [7] was “inactive” in each case.
`Cc1cc(Br)ccc1NC(=O)CCl`: the values for the Potency in [1] and in [3] were 19.5 µM (active) and 43.6 µM (active), respectively. Further, the Potency result in [10], in test [2], in [6] and in test [8] was “inactive” in each case.
Consider `O=S(=O)(c1ccc(OCc2ccccc2)cc1)c1ccccc1O`, for which the Potency in test [1] was 19.5 µM (active). For the same compound, the Potency result in test [10], in [3], in [6] and in test [7] was “inactive” throughout.
Turning to `CC(c1cc(C(C)(C)C)cc(C(C)(C)C)c1O)c1cc(C(C)(C)C)cc(C(C)(C)C)c1O`, in [1], the Potency is 19.5 µM (active). Also, the Potency result in [10], in test [2], in [3], in test [5], in test [6] and in test [9] was “inactive” in each case.
Take `CCCCCCCCCC[N+](C)(CCCCCCCCCC)CCC[Si](OC)(OC)OC`: the Potency is 27.5 µM (active) in test [1]; 38.9 µM (active) in test [10]; 43.6 µM (active) in test [2]; 49 µM (active) in test [3]; 19.5 µM (active) in test [5]; 24.5 µM (active) in test [7]. For the same compound, the Potency in test [9] was 21.9 µM (active). Further, the Potency result in test [8] was “inactive”.
With `CCCC(=O)c1cc(O)c(O)cc1O`, the max response in test [1] is 1.65%. Besides, the Potency entry in test [10], in test [3], in [5], in test [6] and in [7] was “inactive” each time.
As to `COC(=O)c1ccc([N+](=O)[O-])cc1`, the max response in test [1] is -4.75%. Also, the Potency result in [10], in [2], in test [3], in test [5], in test [6] and in [9] was “inactive” each time.
`CC(O)(c1ccc(Cl)cc1)c1ccc(Cl)cc1`: the Potency in [1] was 24.5 µM (active); in [10], 49 µM (active); in test [2] it was 49 µM (active); in test [4], 49 µM (active); in test [5], 49 µM (active); in test [7], 49 µM (active). Further, the Potency in test [9] is 49 µM (active). Moreover, the Potency result in test [6] and in [8] was “inactive” each time.
